# Measured values as given in PubChem BioAssay AID488908 (National Center for Advancing Translational Sciences (NCATS), 2010).
# Results filed as inconclusive are left out. Values without a mark were called inactive. Active and inactive are the calls of the source. The call rests on the fitted dose curve; in most records, active means well fitted inhibition curve with a large enough effect; inconclusive means small, poorly fitted or top-dose-only effect; inactive means flat fitted curve, though single readings scatter.
# Experiment: Secondary Assay for lipid storage modulators: Cytotoxcity for probe SAR
# Conditions: Drosophila S3 cells viability, CellTiter-Glo luminescence, 24 h, with oleic acid added (1 µL, 400 µM); series mostly up to 46.1 µM; activity change, negative = cytotoxicity: at the top concentration
# Method in brief: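 Drosophila S3 embryonic cells, 5,000/well, exposed to compound at several concentrations with 400 uM oleic acid stock added, 24 h at 24 degrees C; viability by CellTiter-Glo luminescence.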
SMILES,"activity change, negative = cytotoxicity",Potency
COc1ccc(Cl)cc1NC(=S)N1CCN(c2ccc(F)cc2)CC1,-5.01%,
O=C(NC1CCCc2c1cnn2-c1cc(F)cc(F)c1)c1cccc2nccnc12 (configuration not stated),-6.12% [at 30.7 µM],
CCOC(=O)C1CCN(C(=O)C(C)(C)NC(=O)Nc2ccccc2Cl)CC1,-7.62%,
O=C(NCCc1ccc(O)c(O)c1)c1cc2sccc2n1Cc1ccccc1,-15%,
O=C(NC1CCCc2c1cnn2-c1ccc(F)cc1F)c1cccs1 (configuration not stated),,8.88 µM (active)
CCc1sc(NC(=O)Cc2cccs2)nc1-c1ccccc1,-14.1%,
CCOC(=O)C1CCN(C(=O)C2(NC(=O)Nc3ccccc3Cl)CCC2)CC1,-4.57%,
CCn1c(C(=O)NCCc2ccc(OC)c(OC)c2)cc2sc(Cl)cc21,-2.07% [at 30.7 µM],
COc1cc(NC(=S)N2CCN(c3ccccn3)CC2)c(OC)cc1Cl,-8.95%,
O=C(NC1CCCc2c1cnn2-c1ccccc1F)c1ccc2ncccc2c1 (configuration not stated),,2.23 µM (active)
CCOc1ccc(CCNC(=O)c2ccccn2)cc1OCC,-10.2%,
CCOc1ccc(CCNC(=O)c2ccc(N3N=C(C)CC3=O)cc2)cc1OCC,-8.66%,
O=C(NCCc1ccc(O)c(O)c1)c1cc2sccc2[nH]1,0.525%,
O=C(Cc1cccs1)Nc1nc(-c2ccc3c(c2)CCC3)cs1,-15.7%,
COc1ccc(Cl)cc1NC(=S)N1CCN(c2cccc(Cl)c2)CC1,-16.8%,
Cc1ccc(CC(=O)Nc2nc(-c3cccs3)cs2)cc1,-7.37%,
CCOC(=O)C1CCCN(C(=O)C2(NC(=O)Nc3ccc(F)cc3F)CCCCC2)C1 (configuration not stated),-17.7%,
